The record followed here is PMC7862700, “An all-to-all approach to the identification of sequence-specific readers for epigenetic DNA modifications on cytosine”.

Chain of ETV6 (P41212 whole entry): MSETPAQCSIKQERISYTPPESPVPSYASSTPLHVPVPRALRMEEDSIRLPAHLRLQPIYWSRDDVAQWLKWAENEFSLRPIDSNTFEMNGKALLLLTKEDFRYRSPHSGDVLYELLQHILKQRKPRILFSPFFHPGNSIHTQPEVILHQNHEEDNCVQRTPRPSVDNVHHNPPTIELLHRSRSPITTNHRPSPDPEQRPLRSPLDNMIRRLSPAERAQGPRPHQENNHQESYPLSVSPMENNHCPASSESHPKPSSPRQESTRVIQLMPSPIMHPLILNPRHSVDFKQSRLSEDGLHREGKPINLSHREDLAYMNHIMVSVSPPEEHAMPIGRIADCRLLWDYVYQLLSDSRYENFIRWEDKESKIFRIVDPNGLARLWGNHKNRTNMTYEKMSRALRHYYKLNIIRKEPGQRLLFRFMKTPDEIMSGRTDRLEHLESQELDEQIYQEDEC

The target of the first test is T1, ELF5 (Homo sapiens, UniProt Q9UKW6-2 1-255).
T1 sequence: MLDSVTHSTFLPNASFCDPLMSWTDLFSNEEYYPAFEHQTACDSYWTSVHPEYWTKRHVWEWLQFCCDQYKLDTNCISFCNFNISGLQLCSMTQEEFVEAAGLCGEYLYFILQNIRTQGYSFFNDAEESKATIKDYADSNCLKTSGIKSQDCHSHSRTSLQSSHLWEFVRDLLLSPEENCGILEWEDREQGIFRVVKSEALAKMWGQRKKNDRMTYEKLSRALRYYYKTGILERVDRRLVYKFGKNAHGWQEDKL
The experiment in a line: DAPPL (digital affinity profiling via proximity ligation, sequencing); 10 mM Tris-HCl pH 7.5, 50 mM NaCl, 1 mM DTT, 4% glycerol, room temperature, 30 min; GST-TFs on glutathione beads, 16-mer random dsDNA library, 0.1% formaldehyde crosslink after washing; high values mean tight binding. As to conditions: protein: recombinant; tags: N-terminal GST; dsDNA, one strand shown. The essentials:
(§1)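 Pools of DNA-barcoded human transcription factors, expressed in yeast as GST fusions on glutathione beads and combined with a tag-only sample, were incubated with 200 nmole of a 16-mer random double-stranded DNA library. Incubation took 30 min at room temperature in Tris/NaCl/DTT/glycerol buffer and was followed by washing, 0.1% formaldehyde crosslinking, proximity ligation (BsaI/T4 ligase, 1 h, 37 °C), PCR amplification and sequencing on an Illumina NextSeq500. Binding signal is the ratio of a hexamer's read frequency for a factor to its frequency for the tag-only sample.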
For the sequence AATATT, the binding signal was 1.38 fold enrichment (6-mer frequency, TF over GST control).
On the same count and under the same terms, the same measure for AAACGG: 1.25 fold enrichment (6-mer frequency, TF over GST control); for GTCACA: 1.06 fold enrichment (6-mer frequency, TF over GST control).
In the case of GGAAAA, the binding signal was 1.67 fold enrichment (6-mer frequency, TF over GST control).
For the sequence CCTAAC, the binding signal is 1.39 fold enrichment (6-mer frequency, TF over GST control).
GATATC: the binding signal was 1.74 fold enrichment (6-mer frequency, TF over GST control).
Take CTGCCG: the binding signal was 1.33 fold enrichment (6-mer frequency, TF over GST control).
On the same count and under the same terms, the same measure for ACCGCT: 1.05 fold enrichment (6-mer frequency, TF over GST control); for GATGTC: 1.42 fold enrichment (6-mer frequency, TF over GST control); for ATGGAA: 1.13 fold enrichment (6-mer frequency, TF over GST control).
On the same count and under the same terms, the same measure for CTGGCA: 1.19 fold enrichment (6-mer frequency, TF over GST control); for CACCCC: 1.16 fold enrichment (6-mer frequency, TF over GST control).
Take CGACCC: the binding signal was 1.26 fold enrichment (6-mer frequency, TF over GST control).
Consider TGCACC, for which the binding signal is 1.16 fold enrichment (6-mer frequency, TF over GST control).
In the case of ATATGG, the binding signal is 1.27 fold enrichment (6-mer frequency, TF over GST control).
On the same count and under the same terms, the same measure for CCCCGA: 1.13 fold enrichment (6-mer frequency, TF over GST control).
On the same count and under the same terms, the same measure for ATAGCA: 1.16 fold enrichment (6-mer frequency, TF over GST control); for GCACAA: 1.1 fold enrichment (6-mer frequency, TF over GST control); for CCATCC: 1.3 fold enrichment (6-mer frequency, TF over GST control).
In the case of CCTGCG, the binding signal was 1.3 fold enrichment (6-mer frequency, TF over GST control).
In the case of ATGCAC, the binding signal is 1.19 fold enrichment (6-mer frequency, TF over GST control).
Take CGTTAC: the binding signal is 1.15 fold enrichment (6-mer frequency, TF over GST control).
Turning to CGATAT, the binding signal was 1.06 fold enrichment (6-mer frequency, TF over GST control).
With ACCTCG, the binding signal was 1.06 fold enrichment (6-mer frequency, TF over GST control).
On the same count and under the same terms, the same measure for CCTCAA: 1.52 fold enrichment (6-mer frequency, TF over GST control); for CTATAA: 1.2 fold enrichment (6-mer frequency, TF over GST control).
The same measure, in the same setting: the same measure for AACTTC: 3.55 fold enrichment (6-mer frequency, TF over GST control); for TAGTGT: 1.14 fold enrichment (6-mer frequency, TF over GST control).
On the same count and under the same terms, the same measure for AAAAAC: 1.3 fold enrichment (6-mer frequency, TF over GST control); for CTGATG: 1.64 fold enrichment (6-mer frequency, TF over GST control).
With GGAAAT, the binding signal is 3.68 fold enrichment (6-mer frequency, TF over GST control).
Same read-out and setting: the same measure for TCCGTT: 1.66 fold enrichment (6-mer frequency, TF over GST control).
The same measure, in the same setting: the same measure for TTTACC: 1.2 fold enrichment (6-mer frequency, TF over GST control).
The same measure, in the same setting: the same measure for TACAAC: 1.09 fold enrichment (6-mer frequency, TF over GST control); for CTAACG: 1.12 fold enrichment (6-mer frequency, TF over GST control).
As for AGCGAC, the binding signal is 1.2 fold enrichment (6-mer frequency, TF over GST control).
Same read-out and setting: the same measure for AAACTG: 1.1 fold enrichment (6-mer frequency, TF over GST control); for TCCGTC: 1.57 fold enrichment (6-mer frequency, TF over GST control); for ATGGGC: 1.26 fold enrichment (6-mer frequency, TF over GST control).
For the sequence TGTTTA, the binding signal is 1.19 fold enrichment (6-mer frequency, TF over GST control).

In the next test the target is T2, ETV3 (Homo sapiens, UniProt P41162-2 1-143).
T2 sequence: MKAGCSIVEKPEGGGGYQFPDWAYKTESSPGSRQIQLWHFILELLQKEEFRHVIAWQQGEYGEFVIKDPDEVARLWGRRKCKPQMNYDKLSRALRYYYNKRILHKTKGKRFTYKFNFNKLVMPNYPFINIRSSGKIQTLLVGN
The description is as above. The note with it: protein: recombinant; tags: N-terminal GST; dsDNA, one strand shown. The method in brief: as §1
Take AATATT: the binding signal is 1.37 fold enrichment (6-mer frequency, TF over GST control).
In the case of AAACGG, the binding signal was 1.26 fold enrichment (6-mer frequency, TF over GST control).
The same measure, in the same setting: the same measure for GTCACA: 1.01 fold enrichment (6-mer frequency, TF over GST control); for GGAAAA: 1.31 fold enrichment (6-mer frequency, TF over GST control).
Same read-out and setting: the same measure for CCTAAC: 1.32 fold enrichment (6-mer frequency, TF over GST control); for GATATC: 1.61 fold enrichment (6-mer frequency, TF over GST control).
The same measure, in the same setting: the same measure for CTGCCG: 1.44 fold enrichment (6-mer frequency, TF over GST control).
In the case of ACCGCT, the binding signal is 1.04 fold enrichment (6-mer frequency, TF over GST control).
On the same count and under the same terms, the same measure for GATGTC: 1.32 fold enrichment (6-mer frequency, TF over GST control); for ATGGAA: 1.2 fold enrichment (6-mer frequency, TF over GST control); for CTGGCA: 1.2 fold enrichment (6-mer frequency, TF over GST control).
The same measure, in the same setting: the same measure for CACCCC: 1.27 fold enrichment (6-mer frequency, TF over GST control); for CGACCC: 1.4 fold enrichment (6-mer frequency, TF over GST control).
Still for that read-out and setting: the same measure for TGCACC: 1.24 fold enrichment (6-mer frequency, TF over GST control).
With ATATGG, the binding signal was 1.35 fold enrichment (6-mer frequency, TF over GST control).
On the same count and under the same terms, the same measure for CCCCGA: 1.05 fold enrichment (6-mer frequency, TF over GST control).
Same read-out and setting: the same measure for ATAGCA: 1.19 fold enrichment (6-mer frequency, TF over GST control); for GCACAA: 1.14 fold enrichment (6-mer frequency, TF over GST control).
Same read-out and setting: the same measure for CCATCC: 1.27 fold enrichment (6-mer frequency, TF over GST control); for CCTGCG: 1.4 fold enrichment (6-mer frequency, TF over GST control); for ATGCAC: 1.31 fold enrichment (6-mer frequency, TF over GST control).
Turning to CGTTAC, the binding signal is 1.14 fold enrichment (6-mer frequency, TF over GST control).
Still for that read-out and setting: the same measure for CGATAT: 1.03 fold enrichment (6-mer frequency, TF over GST control); for ACCTCG: 1.1 fold enrichment (6-mer frequency, TF over GST control); for CCTCAA: 1.48 fold enrichment (6-mer frequency, TF over GST control).
As for CTATAA, the binding signal was 1.14 fold enrichment (6-mer frequency, TF over GST control).
The same measure, in the same setting: the same measure for AACTTC: 2.57 fold enrichment (6-mer frequency, TF over GST control).
Still for that read-out and setting: the same measure for TAGTGT: 1.13 fold enrichment (6-mer frequency, TF over GST control).
The same measure, in the same setting: the same measure for AAAAAC: 1.2 fold enrichment (6-mer frequency, TF over GST control); for CTGATG: 1.74 fold enrichment (6-mer frequency, TF over GST control).
Consider GGAAAT, for which the binding signal was 2.88 fold enrichment (6-mer frequency, TF over GST control).
Take TCCGTT: the binding signal was 1.58 fold enrichment (6-mer frequency, TF over GST control).
Turning to TTTACC, the binding signal is 1.36 fold enrichment (6-mer frequency, TF over GST control).
As for TACAAC, the binding signal is 1.15 fold enrichment (6-mer frequency, TF over GST control).
Turning to CTAACG, the binding signal was 1.17 fold enrichment (6-mer frequency, TF over GST control).
Still for that read-out and setting: the same measure for AGCGAC: 1.14 fold enrichment (6-mer frequency, TF over GST control); for AAACTG: 1.07 fold enrichment (6-mer frequency, TF over GST control); for TCCGTC: 1.55 fold enrichment (6-mer frequency, TF over GST control).
On the same count and under the same terms, the same measure for ATGGGC: 1.23 fold enrichment (6-mer frequency, TF over GST control); for TGTTTA: 1.12 fold enrichment (6-mer frequency, TF over GST control).

The next test has as its target ETV6 (Homo sapiens, UniProt P41212 1-452). The description is as above. As to conditions: protein: recombinant; tags: N-terminal GST; dsDNA, one strand shown. The method in brief: as §1
As to AATATT, the binding signal was 1.46 fold enrichment (6-mer frequency, TF over GST control).
On to AAACGG, for which the binding signal is 1.28 fold enrichment (6-mer frequency, TF over GST control).
In the case of GTCACA, the binding signal was 1.06 fold enrichment (6-mer frequency, TF over GST control).
For GGAAAA, the binding signal is 1.53 fold enrichment (6-mer frequency, TF over GST control).
For the sequence CCTAAC, the binding signal was 1.3 fold enrichment (6-mer frequency, TF over GST control).
Still for that read-out and setting: the same measure for GATATC: 1.51 fold enrichment (6-mer frequency, TF over GST control).
Still for that read-out and setting: the same measure for CTGCCG: 1.39 fold enrichment (6-mer frequency, TF over GST control).
Same read-out and setting: the same measure for ACCGCT: 1.15 fold enrichment (6-mer frequency, TF over GST control); for GATGTC: 1.21 fold enrichment (6-mer frequency, TF over GST control); for ATGGAA: 1.28 fold enrichment (6-mer frequency, TF over GST control).
CTGGCA: the binding signal is 1.28 fold enrichment (6-mer frequency, TF over GST control).
The same measure, in the same setting: the same measure for CACCCC: 1.14 fold enrichment (6-mer frequency, TF over GST control); for CGACCC: 1.29 fold enrichment (6-mer frequency, TF over GST control).
Regarding TGCACC, the binding signal is 1.19 fold enrichment (6-mer frequency, TF over GST control).
Still for that read-out and setting: the same measure for ATATGG: 1.34 fold enrichment (6-mer frequency, TF over GST control).
The same measure, in the same setting: the same measure for CCCCGA: 1.11 fold enrichment (6-mer frequency, TF over GST control); for ATAGCA: 1.18 fold enrichment (6-mer frequency, TF over GST control).
On the same count and under the same terms, the same measure for GCACAA: 1.11 fold enrichment (6-mer frequency, TF over GST control).
CCATCC: the binding signal is 1.2 fold enrichment (6-mer frequency, TF over GST control).
As for CCTGCG, the binding signal was 1.35 fold enrichment (6-mer frequency, TF over GST control).
On the same count and under the same terms, the same measure for ATGCAC: 1.29 fold enrichment (6-mer frequency, TF over GST control).
With CGTTAC, the binding signal was 1.12 fold enrichment (6-mer frequency, TF over GST control).
Turning to CGATAT, the binding signal was 1.06 fold enrichment (6-mer frequency, TF over GST control).
Still for that read-out and setting: the same measure for ACCTCG: 1.09 fold enrichment (6-mer frequency, TF over GST control); for CCTCAA: 1.42 fold enrichment (6-mer frequency, TF over GST control); for CTATAA: 1.16 fold enrichment (6-mer frequency, TF over GST control).
Turning to AACTTC, the binding signal is 2.76 fold enrichment (6-mer frequency, TF over GST control).
As to TAGTGT, the binding signal is 1.02 fold enrichment (6-mer frequency, TF over GST control).
For AAAAAC, the binding signal was 1.26 fold enrichment (6-mer frequency, TF over GST control).
Regarding CTGATG, the binding signal is 1.72 fold enrichment (6-mer frequency, TF over GST control).
On to GGAAAT, for which the binding signal was 3.32 fold enrichment (6-mer frequency, TF over GST control).
As for TCCGTT, the binding signal was 1.49 fold enrichment (6-mer frequency, TF over GST control).
Still for that read-out and setting: the same measure for TTTACC: 1.26 fold enrichment (6-mer frequency, TF over GST control); for TACAAC: 1.11 fold enrichment (6-mer frequency, TF over GST control); for CTAACG: 1.16 fold enrichment (6-mer frequency, TF over GST control).
Regarding AGCGAC, the binding signal is 1.17 fold enrichment (6-mer frequency, TF over GST control).
Regarding AAACTG, the binding signal was 1.12 fold enrichment (6-mer frequency, TF over GST control).
In the case of TCCGTC, the binding signal was 1.37 fold enrichment (6-mer frequency, TF over GST control).
Still for that read-out and setting: the same measure for ATGGGC: 1.33 fold enrichment (6-mer frequency, TF over GST control).
TGTTTA: the binding signal is 1.19 fold enrichment (6-mer frequency, TF over GST control).
